# Hits are enriched below; roughly 31% of the tested compounds scored in any of these assays.
# CYP2C19 inh = blocks human cytochrome P450 2C19; CYP2C19 Supersomes, luciferin-H EGE luminescence, 30 min; inhibition, % at 5 µM; 96,000 compounds, 21% hits; AID 778;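 active = CYP2C19 inhibition above a set limit at 5 µM in the primary screen, cut at about 50% in these data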;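 note: plate controls were negative control wells for no effect and 2.5 mM tranylcypromine positive control for full effect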
# Target sequence (P33261 whole entry, looked up): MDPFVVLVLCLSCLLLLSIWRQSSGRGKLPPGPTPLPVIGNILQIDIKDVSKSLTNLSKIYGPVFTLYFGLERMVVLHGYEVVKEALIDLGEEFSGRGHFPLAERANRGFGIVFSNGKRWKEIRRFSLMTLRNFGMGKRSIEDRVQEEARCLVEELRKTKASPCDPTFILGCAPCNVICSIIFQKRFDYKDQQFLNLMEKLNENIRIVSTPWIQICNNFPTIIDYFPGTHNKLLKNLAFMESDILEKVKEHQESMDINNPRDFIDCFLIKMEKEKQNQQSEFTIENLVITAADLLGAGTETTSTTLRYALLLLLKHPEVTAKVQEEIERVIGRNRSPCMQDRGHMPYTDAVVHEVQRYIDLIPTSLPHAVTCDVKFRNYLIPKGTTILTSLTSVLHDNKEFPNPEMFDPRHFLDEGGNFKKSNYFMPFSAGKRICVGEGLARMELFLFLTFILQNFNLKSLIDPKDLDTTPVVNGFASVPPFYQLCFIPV
# CYP2C19 activ = increases human CYP2C19 enzyme activity; activation factor at 5 µM; 96,000 tested, under 10 active; recombinant CYP2C19, luciferin-H EGE luminescence; stronger effect = higher value; 0 = fully inhibited enzyme, 1 = untreated enzyme;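 active = activation factor of at least 2 at 5 µM in the primary screen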;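 note: 0 = wells with 2.5 mM tranylcypromine and 1 = vehicle-only wells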
# CYP2C9 inhib = blocks human cytochrome P450 2C9 | P11712 | CYP2C9 Supersomes, luciferin-H conversion, luminescence | inhibition, % at 5 µM | 96,000 compounds, 20% hits | AID 777;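 active = blocking of liver enzyme CYP2C9 beyond about 50% at 5 µM, limit read from the data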
# CYP2C9 act = CYP2C9 (human) activation; P11712; recombinant CYP2C9, luciferin-H conversion, luminescence; stronger effect = higher value; factor 1 = untreated enzyme, 0 = blocked; activation factor at 5 µM; 96,000 compounds, 1.4% hits;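 active = activation factor of 2 or more for CYP2C9 at a 5 µM dose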;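 note: 0 = sulfaphenazole-blocked wells and 1 = vehicle-only wells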
# An asterisk follows results filed as active.
SMILES,CYP2C19 inh,CYP2C19 activ,CYP2C9 inhib,CYP2C9 act
C[C@H](N)c1nnc(SCC(=O)N(C)C)o1,4,1,12,0.9
O=C(CCCc1ccccc1)N1CCN(c2ccc([N+](=O)[O-])cc2)CC1,6,0.9,17,0.8
CCn1ncc(Br)c1C(=O)Nc1ccc(F)cc1F,25,0.8,-10,1.1
O=C(O)CCCC(=O)Nc1ccccc1Br,-10,1.1,-6,1.1
COc1ccc(-n2c(Cc3cccn3C)nnc2SCC(=O)Nc2ccc(F)cc2F)cc1,27,0.7,55*,0.4
CCOC(=O)c1ccc(NC(=O)CN(Cc2ccc(Cl)cc2)S(C)(=O)=O)cc1,94*,0.1,83*,0.2
COC(=O)CNc1nc(-c2cccnc2)nc2ccccc12,24,0.8,56*,0.4
C=CCn1c2ccccc2c2nnc(SCC(=O)Nc3cc(C)on3)nc21,28,0.7,55*,0.4
N#C/C(=C\c1cn(Cc2ccccc2C#N)c2ccccc12)C(=O)NCc1cccs1,16,0.8,60*,0.4
CCOC(=O)N1CCN(C(=O)C(CC(C)C)NC(=O)C2CCCCC2)CC1 (stereo not drawn),-1,1,-4,1
CCOC(=O)C(NC(=O)OC(C)C)(Nc1nccs1)C(F)(F)F (stereo not drawn),55*,0.4,-6,1.1
CCOC(=O)N1CCC(c2nc(C)sc2C(=O)O)CC1,-12,1.1,5,0.9
O=C(NCc1cccs1)c1cccc(N2CCCC2=O)c1,57*,0.4,54*,0.5
COC(=O)c1cc2ccsc2n1CC(=O)Nc1cc(C)cc(C)c1,38,0.6,66*,0.3
Nc1c(S(=O)(=O)c2cccs2)c2nc3ccccc3nc2n1/N=C/c1cccc(O)c1,42,0.6,80*,0.2
CCCCCCCCSc1nnc(CSc2nc3nc(C)cc(C)n3n2)o1,16,0.8,21,0.8
CC(C)CC(NC(=O)C1CCC(C)CC1)C(=O)Nc1ccc2c(c1)OCCO2 (stereo not drawn),44,0.6,52*,0.5
Cc1ccc(Cn2ccc(NC(=O)c3cc(-c4cccs4)on3)n2)cc1,1,1,22,0.8
O=C(NCc1ccco1)C1CCN(S(=O)(=O)N2CCC3(CC2)OCCO3)CC1,8,0.9,84*,0.2
COc1ccc(-c2csc(N(CCc3ccc(OC)c(OC)c3)C(=O)COc3ccccc3)n2)cc1,38,0.6,68*,0.3
O=C(Nc1ccc2c(c1)OCO2)C1CC(c2ccccc2Cl)=NO1 (stereo not drawn),94*,0.1,-75,1.8
Cn1cccc1CNC(=O)Nc1ccc(Cl)cc1,59*,0.4,23,0.8
COc1cc(OC)cc(-n2nnnc2SCC(=O)NCc2ccc3c(c2)OCO3)c1,53*,0.5,-47,1.5
Cc1ccc(NCc2nnc(SCC(=O)c3ccc4c(c3)OCCO4)o2)c(C)c1,-1,1,-4,1
COc1c[nH]n(C2CCCCC2)c(=O)c1=O,2,1,22,0.8
SMILES,CYP2C19 inh,CYP2C19 activ,CYP2C9 inhib,CYP2C9 act
COc1cc(NC(=S)NCc2ccco2)cc(OC)c1,67*,0.3,10,0.9
CCOCc1cc(C)[nH]c(=O)c1C#N,5,1,4,1
COC(=O)C1CCN(C(=O)c2ccccc2Oc2ccccc2)CC1,79*,0.2,55*,0.4
CC(O)C1CCC2C3CC[C@H]4CC(O)CCC4(C)C3CC3(OCCO3)C12C (stereo partly drawn),12,0.9,3,1
CCNC(=O)N(C(=O)NCC)n1c(C)nnc1C,-9,1.1,-9,1.1
Cc1ccc(-n2nnnc2SCC(N)=O)c(C)c1,8,0.9,-6,1.1
N#CC1=C(N)OC2=C(C(=O)CCC2)C12C(=O)N1CCCc3cccc2c31 (stereo not drawn),-5,1,-10,1.1
COc1ccccc1OCC(=O)NCc1cccs1,59*,0.4,9,0.9
Cc1ccc(-c2noc(CCCN3C(=O)c4ccccc4C3=O)n2)cc1,4,1,33,0.7
CCCN1C=CC(=C/C=C(\C#N)C(=O)OCC)C=C1,-3,1,36,0.6
O=C(Nc1ccc(Br)c(Cl)c1)c1ccco1,66*,0.3,43,0.6
CCC(=O)Oc1ccc(C(=O)Nc2cccc(C(=O)c3ccccc3)c2)cc1,71*,0.3,73*,0.3
CCc1c(C(=O)NCc2ccc3c(c2)OCO3)[nH]c(C)c1C(C)=O,41,0.6,80*,0.2
Cc1nc2ccccc2c2oc(C(=O)NCc3ccc4c(c3)OCO4)cc12,30,0.7,32,0.7
CC1=C(C)CC(C(=O)Nc2cccc(Cl)c2)C(C(=O)O)C1 (stereo not drawn),-5,1.1,50*,0.5
Cc1c(-n2cc(C(=O)c3ccccc3O)cc(C#N)c2=O)c(=O)n(-c2ccccc2)n1C,4,1,7,0.9
COc1cc([N+](=O)[O-])ccc1NC(=O)C[n+]1ccccc1C,5,0.9,8,0.9
CC(=O)c1c(N2CCN(C(=O)C3CCCO3)CC2)nc(=S)n(-c2ccccc2)c1C (stereo not drawn),-22,1.2,-13,1.1
C=CCNC(=O)c1onc(CSc2ccc(F)cc2)c1C(=O)NCCOC,98*,0,22,0.8
CCOC(=O)C1=C(C)NC(C)=C(C(=O)OCC)C1C(=O)OCC(=O)N1CCCCC1CC (stereo not drawn),62*,0.4,67*,0.3
COCCOc1cnn(-c2cc(Oc3ccc(C)cc3)ncn2)c(=O)c1Cl,23,0.8,28,0.7
CC(C)NS(=O)(=O)c1cccc2nsnc12,-1,1,-10,1.1
Cc1ccc(CNC(=O)CCCn2c(=O)c3ccccc3n(CC(=O)NC3CCCC3)c2=O)cc1,31,0.7,75*,0.3
Cc1ccc(-c2n[nH]c3c2CCC3)cc1,66*,0.3,43,0.6
Nc1nnc(SCCN2C(=O)c3ccccc3C2=O)s1,-17,1.2,-8,1.1
SMILES,CYP2C19 inh,CYP2C19 activ,CYP2C9 inhib,CYP2C9 act
Cc1cc(=O)oc(C)c1C(=O)NC12CC3CC(CC(C3)C1)C2,3,1,-7,1.1
Cc1cc(C)nc(N2CCC(C(=O)NCc3cccc(C(F)(F)F)c3)CC2)n1,-1,1,-58,1.6
O=C1C(=C2CCCCC2)SC(=S)N1Cc1ccco1,60*,0.4,49,0.5
Cc1cc(C)n(C(=O)c2cc3ccccc3c(=O)o2)n1,-4,1,-45,1.4
O=C(COc1ccccc1)Nc1ccc(S(=O)(=O)N2CCCCCC2)cc1,15,0.9,15,0.8
COc1ccc(CNC(=O)CCS(=O)(=O)c2cccc3nonc23)cc1,74*,0.3,30,0.7
COc1cccc2c(=O)n(CC(=O)N3CCCc4ccccc43)ccc12,87*,0.1,46,0.5
Cn1c(NCc2ccco2)nc2ccccc21,17,0.8,-14,1.1
